PubChem BioAssay AID2112 (National Center for Advancing Translational Sciences (NCATS), 2009)
The whole screen tested about 240,000 compounds, of which about 15 (0.006%) were called active. The call rests on the fitted dose curve; in most records, active means well fitted inhibition curve with a large enough effect; inconclusive means small, poorly fitted or top-dose-only effect, or effect the other way, or another doubt; inactive means no such curve, though single readings can be large or run the other way. Not all results are given here.

These molecules were tested against Lysosomal alpha-glucosidase (Homo sapiens) (UniProt P10253) (assay: qHTS Assay for Inhibitors and Activators of Human alpha-Glucosidase From Spleen Homogenate). Conditions: 4-MU-alpha-glucoside fluorescence; series mostly up to 79.9 µM.
Description: NIH Chemical Genomics Center [NCGC] NIH Molecular Libraries Probe Production Centers Network [MLPCN] MLPCN Grant: R03 MH084841-01 Assay Submitter (PI): Wei Zheng NCGC Assay Overview: Alpha-glucosidase is responsible for the hydrolysis of terminal, non-reducing 1,4-linked alpha-D-glucose residues, which releases alpha-D-glucose. It is a lysosomal hydrolase that is required for the degradation of a small percentage (1-3%) of cellular glycogen in humans. Deficiency of this enzyme results in glycogen-storage disease type II (GSDII), also referred to as Pompe disease, an autosomal recessive disorder. Structurally normal glycogen is accumulated in the lysosomes and cytoplasm in affected patients, primarily in muscle tissues. Excessive glycogen storage within lysosomes may interrupt normal functioning of other organelles and leads to cellular injury. In turn, this leads to enlargement and dysfunction of the entire organ involved (eg: cardiomyopathy and muscle weakness). It has been reported that the improper folding and trafficking of alpha-glucosidase resulting from genetic mutations may account for a significant number of Pompe patients. […] We optimized this alpha-glucosidase assay in 1536-well plate format for identification of novel small molecule inhibitors or activators with structures other than the sugar analogs in order to develop new pharmacological chaperones. In particular, this assay is directed towards discovering compounds active in a more natural setting, tissue homogenate, that may have been missed by screens of the purified enzyme under more stringent conditions.
NCGC Assay Protocol Summary: This is a fluorogenic enzyme assay with 4-methylumbelliferyl-alpha-D-glucopyranoside as the substrate and human spleen homogenate containing alpha-glucosidase as the enzyme preparation. Upon hydrolysis of this fluorogenic substrate, the resulting product, 4-methylumbelliferone (which excites at 365 nm and emits at 440 nm) can be detected by a fluorescence plate reader. Data were normalized to the controls for basal activity (without enzyme) and 100% activity (with enzyme). The AC50 values were determined from concentration-response data modeled with the standard Hill equation. Assay buffer: 50 mM citric acid (titrated with potassium phosphate to pH 5.0), 0.01% Tween-20 (pH 5.0 is an optimal condition for this enzyme assay) 1536-well assay protocol for the alpha-glucosidase from human spleen homogenate: (1) Add 2 ul/well spleen homogenate (1 ug) (2) Add 23 nL compounds in DMSO solution. The final titration was 0.5 nM to 58 uM. (3) Add 2 ul of substrate (1 mM final) (4) Incubate at 37 C for 40 min (5) Add 2 ul stop solution (1M NaOH and 1M Glycine mixture, pH 10) (6) Detect the assay plate in a ViewLux plate reader (PerkinElmer) with Ex=365 nm and Em=440nm. Keywords: Alpha-glucosidase, Pompe Disease, pharmacological chaperone, chaperone therapy, high throughput screening, alpha-glucosidase inhibitor, MLSMR, MLSCN, NIH Roadmap, qHTS and NCGC
O=c1cc(-c2ccc(O)cc2)oc2c([C@@H]3O[C@H](CO)[C@@H](O)[C@H](O)[C@H]3O)c(O)cc(O)c12 was tested, and the outcome was “inactive”. In the case of Cc1sc2ncnc(Sc3nc4ccccc4s3)c2c1C, the outcome is reported as “inactive”. With COc1ccc(C(CC(=O)c2ccccc2)S(=O)(=O)c2ccccc2)cc1 (stereo not given) the outcome was “inactive”. With O=C1NNC(c2ccccc2)=N/C1=C\c1ccc(Cl)cc1 the outcome was “inactive”. For CC(O)[C@@H](N)C(=O)O (stereo not given in full), the outcome was “inactive”. OCCC(O)CO (stereo not given) was tested, and the outcome was “inactive”. Cc1ccc(-c2cn(S(=O)(=O)c3cccc([N+](=O)[O-])c3)nc2N)cc1 was tested, and the outcome was “inactive”. ONC(=Nc1ccccc1)c1ccccc1Cl was tested, and the outcome was “inactive”. For Cc1c(Br)ccc(NC(=O)COc2ccccc2C(N)=O)c1C, the outcome was “inactive”. In the case of O=C(NCCc1ccccc1)C1CCN(S(=O)(=O)c2ccc(Br)s2)CC1, the outcome is reported as “inactive”. C=CCn1c(SCC(=O)c2c(N)n(C)c(=O)n(C)c2=O)nc2sc(CC)cc2c1=O was tested, and the outcome was “inactive”. With C=CCOC(=O)C(=C)C the outcome was “inactive”. Cc1ccc(SCC(CC(C)C)N2CCN(CCc3ccccc3)CCC2=O)cc1 (stereo not given) was tested, and the outcome was “inactive”. Cc1nc(=O)c(-c2ccccc2)c(C)n1-c1ccc(Br)cc1 was tested, and the outcome was “inactive”. Cc1cc(OCCCC(=O)NCCN2C(=O)S/C(=C\c3cccnc3)C2=O)ccc1Cl was tested, and the outcome was “inactive”. For Fc1ccc(Cl)cc1-c1nc(Nc2ccncc2)c2nccnc2n1, the outcome was “inactive”. CCOC(=O)c1sc(C)c2c1NC(C)(c1cccc3ccccc13)NC2=O (stereo not given) was tested, and the outcome was “inactive”. COc1ccc2c(c1)c(=O)c(C(=O)c1ccc(Cl)cc1)cn2CC(=O)Nc1ccc(F)cc1 was tested, and the outcome was “inactive”. CCOCCOC(=O)C(C)Oc1ccc(Oc2ncc(C(F)(F)F)cc2Cl)cc1 (stereo not given) was tested, and the outcome was “inactive”. S=c1ccc2ccccc2[nH]1 was tested, and the outcome was “inactive”. In the case of C=CCC(C(=O)c1ccccc1)[N+](C)(C)CC=C (stereo not given), the outcome is reported as “inactive”. For O=c1[nH]oc(O)c1-c1ncc(C(F)(F)F)cc1Cl, the outcome was “inactive”. With Cc1cc2ccccn2c1C(=O)c1cccc(S(=O)(=O)N2CCOCC2)c1 the outcome was “inactive”. For CC(=O)NNC(=O)c1csc(Cc2c(Cl)sc3ccc(Cl)cc23)n1, the outcome was “inactive”. For CCCCc1nn(-c2ccccc2C(F)(F)F)c(=O)n1Cc1ccc(-c2ccccc2S(=O)(=O)NC(=O)c2sccc2C)cc1, the outcome was “inactive”. For COC(=O)c1sc(-c2ccc(C(C)(C)C)cc2)cc1NC(=O)/C=C/C(=O)O, the outcome was “inactive”. CNC(=O)[C@]1(C(F)(F)F)C[C@H](CCc2ccccc2)CCCO1 was tested, and the outcome was “inactive”. For C[C@@H]1O[C@@H](OC[C@H]2O[C@@H](Oc3cc(O)c4c(c3)O[C@H](c3ccc(O)c(O)c3)CC4=O)[C@H](O)[C@@H](O)[C@@H]2O)[C@H](O)[C@H](O)[C@H]1O, the outcome was “inactive”. With O=C1C[C@@H](c2ccc3ccccc3c2)N1S(=O)(=O)c1ccccc1[N+](=O)[O-] the outcome was “inactive”. In the case of O=C(Nc1cc(C(=O)Nc2ccc(S(=O)(=O)O)cc2)cc(C(=O)Nc2ccc(S(=O)(=O)O)cc2)c1)Nc1cc(C(=O)Nc2ccc(S(=O)(=O)O)cc2)cc(C(=O)Nc2ccc(S(=O)(=O)O)cc2)c1, the outcome is reported as “inactive”. For O=c1[nH]c(CN2CCN(S(=O)(=O)c3ccc4c(c3)OCCO4)CC2)nc2sc3c(c12)CCCC3, the outcome was “inactive”. With CC(Oc1ccc(Br)cc1Br)C(=O)NC1CCCC1 (stereo not given) the outcome was “inactive”. O=C(O)C1CC=CC2CCN(C3CCCCC3)C(=O)C21 (stereo not given) was tested, and the outcome was “inactive”. With COc1ccc(Br)cc1C1C2C=CCC(C)C2C(=O)N1Cc1ccccc1 (stereo not given) the outcome was “inactive”. CCCCC/C=C\C/C=C\CCCCCCCCCC(N)=O was tested, and the outcome was “inactive”. In the case of CCCCN(CC)C(=O)c1ccccc1Oc1ccccc1, the outcome is reported as “inactive”. With O=C(COc1ccc(/C=N/NS(=O)(=O)c2ccccc2)cc1)NCCc1ccccc1 the outcome was “inactive”. For Oc1ccc(N2CCN(C(=S)NCc3ccccc3)CC2)cc1, the outcome was “inactive”. In the case of COc1ccc(C[C@H](C(=O)O)N2C(=O)c3ccc(C(=O)O)cc3C2=O)cc1, the outcome is reported as “inactive”. CCNc1nc(NC(C)C)nc(N2CC(=O)N(CC(=O)OCC)C2=N)n1 was tested, and the outcome was “inactive”. With Cc1cc2oc(C(=O)Nc3c(C)n(C)n(-c4ccccc4)c3=O)c(C)c2cc1Cl the outcome was “inactive”. For CC1(C)Cc2nc3sc4c(SCC(=O)NC(c5ccccc5)c5ccccc5)ncnc4c3cc2CO1, the outcome was “inactive”. In the case of FC(F)(F)c1nc(-c2ccccc2)ncc1-c1nnnn1-c1ccccc1, the outcome is reported as “inactive”. CCCCNc1ccc(C(=O)Nc2cccc(C)n2)cc1[N+](=O)[O-] was tested, and the outcome was “inactive”. For COc1cc(NS(=O)(=O)c2ccc3ccccc3c2)c2ncccc2c1, the outcome was “inactive”. With CC/C(=N\NC(=O)c1ccccc1Cl)c1ccc(Br)s1 the outcome was “inactive”. With Cc1noc(C)c1-c1ccc2ncnc(NC(C)c3ccco3)c2c1 (stereo not given) the outcome was “inactive”. With CN(C)CCc1c[nH]c2ccc(Cn3cncn3)cc12 the outcome was “inactive”. CC1CCC(C(C)C)C(=O)/C1=C\c1ccc(NC(=O)CCC(=O)O)cc1 (stereo not given) was tested, and the outcome was “inactive”. In the case of O=c1[nH]c2cccnc2n(CCNc2ncc(C(F)(F)F)cc2Cl)c1=O, the outcome is reported as “inactive”.
